Data from PubChem BioAssay (NCATS).
Where “and” joins values, the source holds several entries; their conditions need not be identical. Equal values may be shown once. Inconclusive results are not listed. A number with no mark means an inactive call. The call rests on the fitted dose curve; in most records, active means well fitted curve in the direction sought with a large enough effect in the signal ratio, with a control signal flat; inconclusive means small, poorly fitted or top-dose-only effect, or a change in a side signal; inactive means no such curve, though single readings can be large or run the other way; the % refers to the signal ratio.

Target: Glucocorticoid receptor (Homo sapiens) (UniProt P04150)
Assay: qHTS assay for small molecule agonists of glucocorticoid receptor signaling (AID 588532)
Conditions: HeLa MMTV-bla, beta-lactamase ratio, agonist, 18 h; stronger effect = higher value; percent of dexamethasone control, DMSO zero
From the text: NIH Chemical Genomics Center [NCGC] U.S. Environmental Protection Agency [EPA] National Institutes of Environmental Health Sciences [NIEHS] National Toxicology Program [NTP] NCGC Assay Overview The Glucocorticoid receptor (GR), a nuclear receptor subfamily member and its natural ligands includes […] etc. The GR is a validated drug target for inflammation. GR ligands such as dexamethasone are clinically available as anti-inflammatory drugs. Glucocorticoids implicate role in carbohydrate, protein and lipid metabolisms and programmed cell death. They are also a component of many chemotherapy regimens for the treatment of leukemias, lymphomas, and myelomas because of their role in the induction of apoptosis.
NCGC Assay Protocol Summary Using a beta-lactamase reporter-gene under control of glucocorticoid response element (GRE), a cell-based assay [CellSensor MMTV-bla HeLa cell line assay developed by Invitrogen] was used to measure GR ligands signaling. CellSensor MMTV-bla HeLa cells were used with assay medium containing 1% charcoal/dextran treated FBS, 0.1 mM NEAA, 1 mM sodium pyruvate and 25mM HEPES. The assay was performed in clear bottom black Greiner 1536-well plates. Dexamethasone and Mifepristine were used in the screen as agonist and antagonist positive controls respectively. Library compounds were measured for their ability to stimulate the reporter gene activity. Compounds were screened in a titration series in 1536-well format. The fluorescence intensity (405 nm excitation, 460/530 nm emission) was measured using an EnVision plate reader. Data was normalized relative to Dexamethasone control (0.1 uM, 100%), and DMSO only wells (basal, 0%). Concentration-response titration points for each compound were fitted to the Hill equation yielding concentrations of half-maximal stimulation (EC50) and maximal response (efficacy) values. qHTS protocol for GR beta-lactamase assay in agonist mode [Step] [Parameter] [Value] [Description] 1. Reagent; 6 uL; 1500 cells/well 2. Incubation; 37 C for 3-5 hrs 3. Compounds; 23 nL; 0.59 nM to 92 uM 4. Controls (Dexamethasone); 23 nL, - One column with dose response, start 4.6uM, 1:3 dilutions in duplicates - Final concentrations of 0.1 uM and 2 nM in two columns 5. Incubation; 37 C for 18 hrs 6. Detection reagent; 1 uL of CCF4-dye 7. Incubation; RT for 2 hrs 8. Detection; Fluorescence; Envision plate reader

Sequence of Glucocorticoid receptor (Homo sapiens) (P04150 whole entry, looked up): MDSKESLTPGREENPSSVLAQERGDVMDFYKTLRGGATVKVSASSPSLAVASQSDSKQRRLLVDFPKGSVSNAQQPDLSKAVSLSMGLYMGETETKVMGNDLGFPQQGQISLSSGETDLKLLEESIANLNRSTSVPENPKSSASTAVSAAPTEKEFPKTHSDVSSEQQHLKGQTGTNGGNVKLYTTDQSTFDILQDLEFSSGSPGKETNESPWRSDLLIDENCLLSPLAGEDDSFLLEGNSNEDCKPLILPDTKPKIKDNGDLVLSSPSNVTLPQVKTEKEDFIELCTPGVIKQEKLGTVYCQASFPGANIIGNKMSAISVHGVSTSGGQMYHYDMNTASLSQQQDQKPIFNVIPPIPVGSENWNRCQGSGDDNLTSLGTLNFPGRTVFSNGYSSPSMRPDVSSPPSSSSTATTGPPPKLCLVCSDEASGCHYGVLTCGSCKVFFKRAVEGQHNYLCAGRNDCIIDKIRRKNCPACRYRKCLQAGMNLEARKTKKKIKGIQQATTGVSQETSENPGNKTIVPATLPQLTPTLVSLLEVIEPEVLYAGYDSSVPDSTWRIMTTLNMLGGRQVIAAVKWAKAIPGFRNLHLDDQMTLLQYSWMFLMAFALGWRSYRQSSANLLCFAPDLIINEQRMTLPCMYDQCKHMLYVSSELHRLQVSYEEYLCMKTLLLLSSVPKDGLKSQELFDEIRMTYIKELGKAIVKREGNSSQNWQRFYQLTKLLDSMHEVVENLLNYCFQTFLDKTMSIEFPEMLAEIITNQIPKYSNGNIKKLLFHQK

Row | SMILES | activation
1 | CC(C)N1C(=O)c2ccccc2NS1(=O)=O | 4.24%
2 | Nc1ccc(Br)cc1 | -2.07%
3 | CCOCN(C(=O)CCl)c1c(C)cccc1CC | 5.28% and 1.08%
4 | CCOc1ccc(N)cc1 | 2.46%
5 | CCCCOCCOP(=O)(OCCOCCCC)OCCOCCCC | 0.713% and -16.4%
6 | O=C(O)C1C2CCC(O2)C1C(=O)O (stereo not given) | -13.9%
7 | CCCC(=O)Cl | 7.24%
8 | C=C(C)C(=O)OCC1CO1 (stereo not given) | -3.77%
9 | O=C=NC1CCCCC1 | 10.3%
10 | CNC(=O)Oc1cccc2c1OC(C)(C)O2 | -2.85%
11 | CCS(=O)CCSP(=O)(OC)OC (stereo not given) | 2.31%
12 | O=[N+]([O-])c1ccc(Cl)c(Cl)c1 | 0.986%
13 | C=CC(N)=O | -1.03% and 0.342%
14 | O=C(Cl)C(Cl)(Cl)Cl | -1.29%
15 | O=S1OCC2C(CO1)C1(Cl)C(Cl)=C(Cl)C2(Cl)C1(Cl)Cl (stereo not given) | 7.98%
16 | Nc1c(Cl)c(Cl)nc(C(=O)O)c1Cl | -2.38% and -16.4% and -2.51%
17 | Cc1cccc([N+](=O)[O-])c1 | 4.17% and -5.85%
18 | C=CC1CC=CCC1 (stereo not given) | -1.79% and -4.91%
19 | c1nc[nH]n1 | 11.9%
20 | C=CCOC(C)=O | 10.3%

Row | SMILES | activation
21 | ClC1=C(Cl)C2(Cl)C3C4C=CC(C4)C3C1(Cl)C2(Cl)Cl (stereo not given) | 16.6%
22 | CNC(=O)O/N=C/C(C)(C)SC | -4.75% and -0.357% and -10.4%
23 | ClC1=C(Cl)C2(Cl)C3C4CC(C5OC45)C3C1(Cl)C2(Cl)Cl (stereo not given) | -5.87%
24 | O=C(O)COc1cc(Cl)c(Cl)cc1Cl | -6.14%
25 | CNC(=O)Oc1ccccc1OC(C)C | -7.67%
26 | C[C@]12CC[C@H]3[C@@H](CCC4=CC(=O)CC[C@@]43C)[C@@H]1CC[C@@H]2O | -9.17%
27 | CC(C)(C)OOC(C)(C)C | -1.7%
28 | ClC1=C(Cl)C2(Cl)C3C(Cl)C=CC3C1(Cl)C2(Cl)Cl (stereo not given) | 0.68%
29 | CC(C)(C)C(=O)C(Oc1ccc(Cl)cc1)n1cncn1 (stereo not given) | -3.08% and -1.34%
30 | C=CCOC(=O)c1ccccc1N | 3.1%
31 | Clc1nc(Cl)nc(Cl)n1 | 2.08% and -5.01%
32 | C=CC(=C)C | -4.98%
33 | Cc1ccc(O)c(C)c1 | 12.9% and 20.9%
34 | CC1(C)C(C=C(Cl)Cl)C1C(=O)OCc1cccc(Oc2ccccc2)c1 (stereo not given) | 2.68% and -0.215% and 2.06%
35 | C=C(Cl)Cl | -1.7%
36 | O=C(O)COc1ccc(Cl)cc1Cl | -2.35% [middle of 4 runs]
37 | c1ccc(N=Nc2ccccc2)cc1 | 3.39%
38 | CCCCCCCC(=O)Cl | 5.97%
39 | COC(=O)NC(=S)Nc1ccccc1NC(=S)NC(=O)OC | 7.06% and -4.28%
40 | CCC[CH2][Sn]([Cl])([Cl])[Cl] | -4.16% and -3.24%
